This is part of a sample that, as a whole, favours compounds with a hit. Of some 83,000 tested, about 20% had one in any assay.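 Single-concentration screen, 48 h exposure, 96-well plates. Endpoint: percent growth. Below 10 = active.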 A number with no mark means an inactive call. The source made the active and inactive calls.

In this assay the test system is HCT-15 colon. Put plainly: NCI-60 one-dose screen, 48 h (100 = growth as untreated, 0 = no growth, -100 = all killed). The settings on record: 10 µM.
On to `COc1ccc(C2c3sc4ccc(C)cc4c3Oc3nc(N)nc(N)c32)cc1` (centres undefined), for which the growth is 59.9%. In the case of `Cc1cc(N=C2NC(=O)S/C2=C\c2ccc(F)cc2)n[nH]1`, the growth is 13.9%. The value for `Cn1cc(-c2nnc(N)nc2-c2c[nH]c3ccccc23)c2cc(Br)cnc21` was 25.4%; that for `O=C(CC(=O)Nc1ccc(Oc2ncnc3scc(Nc4n[nH]c(=S)s4)c23)cc1)Nc1ccc(Cl)cc1` was 66.9%; that for `O=C1NC2C=CC=CC2/C1=C1/SC(=S)N(C2CC(=O)N(c3ccc(Br)cc3)C2=O)C1=O` (centres undefined) was 59.3%. The value for `CC1(C)CC(=O)C2=C(C1)N(Cc1ccc(C(=O)O)cc1)C1=C(C(=O)CC(C)(C)C1)C2c1ccc(Cl)cc1` was 98.4%. Take `Cc1ccc2c(c1)C(=O)/C(=C/c1ccc([N+](=O)[O-])cc1)S2`: the growth was 96.2%. For the compound `O=C(Nc1ccc(OCc2ccc(Cl)cc2)cc1)Nc1ccc(Cl)c(C(F)(F)F)c1`, the growth is 9.07% (active). The value for `Cn1cc(-c2nc(N)nnc2-c2c[nH]c3ccccc23)c2cc(Br)cnc21` was 10.2%. The value for `O=C(CSc1nc2ccccc2c(=O)n1-c1ccc(Cl)cc1)Nc1ccc(-c2nc3ccccc3[nH]2)cc1` was -7.08% (active); that for `Cc1ccc2c(c1)C(=O)/C(=C/c1c[nH]c3ccccc13)S2` was 29.5%; that for `COc1cccc(O)c1/C=C1\SCc2cc3c(OC)cccc3[o+]c21` was 111%.

On to `COc1cc(C2CC(c3ccc(Oc4ccc(Cl)cc4)cc3)=NN2c2nc(-c3ccc(Cl)cc3)c(C#N)c(N3CCOCC3)n2)cc(OC)c1OC` (centres undefined), for which the growth was 95.7%. Then `O=C(Nc1ccc(OCC(=O)c2ccc(Cl)cc2)cc1)Nc1ccc(Cl)c(C(F)(F)F)c1`, with 23.6%. For `Cc1ccc2sc3c(c2c1)Oc1nc[nH]c(=O)c1C3c1cccc(F)c1` (centres undefined), the growth was 92.6%. Take `Cc1cc(N=C2NC(=O)/C(=C/c3cc(C(C)(C)C)c(O)c(C(C)(C)C)c3)S2)n[nH]1`: the growth was 6.98% (active). The value for `COc1ccc(C2c3sc4ccc(C)cc4c3Oc3nc[nH]c(=O)c32)cc1` (centres undefined) was 40.6%; that for `COc1cccc(C(=O)CSc2nc(-c3ccc(OCc4ccccc4)c(OC)c3)c(C#N)c(=O)[nH]2)c1` was 92.8%. Turning to `Cc1ccc(COc2ccc(NC(=O)Nc3ccc(Cl)c(C(F)(F)F)c3)cc2)cc1`, the growth was 52.2%. In the case of `CC(C)(C)c1cc(/C=C2\S/C(=N/c3ncn[nH]3)NC2=O)cc(C(C)(C)C)c1O`, the growth is 11.5%. The value for `Cn1cc(/C=C(/SS/C(=C/c2cn(C)c3cccc(C(=O)O)c23)C(=O)O)C(=O)O)c2c(C(=O)O)cccc21` was 99.4%; that for `COc1ccc(C(=O)COc2ccc(NC(=O)Nc3ccccc3)cc2)cc1` was 80.3%. Consider `CCn1c(SCC(=O)Nc2ccc(-c3nc4ccccc4[nH]3)cc2)nc2ccccc2c1=O`, for which the growth was -50% (active). For the compound `O=C(Nc1ccc(OCc2ccc(F)cc2)cc1)Nc1ccc(Cl)c(C(F)(F)F)c1`, the growth was 7.42% (active). Turning to `O=C(CC(=O)Nc1ccc(Oc2ncnc3scc(Nc4n[nH]c(=S)s4)c23)cc1)Nc1ccc(Br)cc1`, the growth is 100%. For the compound `COc1ccc(C(=O)COc2ccc(NC(=O)Nc3ccc(Cl)c(C(F)(F)F)c3)cc2)cc1`, the growth was 8.56% (active). For the compound `O=C(Nc1ccc(Oc2ncnc3scc(Nc4n[nH]c(=S)s4)c23)cc1)C1(C(=O)Nc2cccc(C(F)(F)F)c2)CC1`, the growth is 95.4%.

For `O=C1NC(=S)S/C1=C\c1cn(-c2ccccc2)nc1-c1ccc([N+](=O)[O-])cc1`, the growth was 10.4%. For the compound `O=C(CSc1nc2ccccc2c(=O)n1-c1ccc(Cl)cc1)Nc1ccc(-c2nc3ccc([N+](=O)[O-])cc3[nH]2)cc1`, the growth is 56.3%.
